Experimental data taken from the supplement of paper PMC11732987, “Enantioselective OTUD7B fragment discovery through chemoproteomics screening and high-throughput optimisation” (Communications Chemistry, 2025).

Tests used:
Assay in all cases: log2 ratio of Biotin-Ahx-Ub-VS probe labelling (fragment/DMSO); higher = less target engagement (more negative = stronger competition), active = hit call of the paper (q ≤ 0.05, log2 ratio ≤ -1)
Conditions in all cases: compound concentration: 200 uM; treatment time: 3 h
USP19 = biological target: T1, USP19 (UniProt O94966)
T1 sequence (whole entry): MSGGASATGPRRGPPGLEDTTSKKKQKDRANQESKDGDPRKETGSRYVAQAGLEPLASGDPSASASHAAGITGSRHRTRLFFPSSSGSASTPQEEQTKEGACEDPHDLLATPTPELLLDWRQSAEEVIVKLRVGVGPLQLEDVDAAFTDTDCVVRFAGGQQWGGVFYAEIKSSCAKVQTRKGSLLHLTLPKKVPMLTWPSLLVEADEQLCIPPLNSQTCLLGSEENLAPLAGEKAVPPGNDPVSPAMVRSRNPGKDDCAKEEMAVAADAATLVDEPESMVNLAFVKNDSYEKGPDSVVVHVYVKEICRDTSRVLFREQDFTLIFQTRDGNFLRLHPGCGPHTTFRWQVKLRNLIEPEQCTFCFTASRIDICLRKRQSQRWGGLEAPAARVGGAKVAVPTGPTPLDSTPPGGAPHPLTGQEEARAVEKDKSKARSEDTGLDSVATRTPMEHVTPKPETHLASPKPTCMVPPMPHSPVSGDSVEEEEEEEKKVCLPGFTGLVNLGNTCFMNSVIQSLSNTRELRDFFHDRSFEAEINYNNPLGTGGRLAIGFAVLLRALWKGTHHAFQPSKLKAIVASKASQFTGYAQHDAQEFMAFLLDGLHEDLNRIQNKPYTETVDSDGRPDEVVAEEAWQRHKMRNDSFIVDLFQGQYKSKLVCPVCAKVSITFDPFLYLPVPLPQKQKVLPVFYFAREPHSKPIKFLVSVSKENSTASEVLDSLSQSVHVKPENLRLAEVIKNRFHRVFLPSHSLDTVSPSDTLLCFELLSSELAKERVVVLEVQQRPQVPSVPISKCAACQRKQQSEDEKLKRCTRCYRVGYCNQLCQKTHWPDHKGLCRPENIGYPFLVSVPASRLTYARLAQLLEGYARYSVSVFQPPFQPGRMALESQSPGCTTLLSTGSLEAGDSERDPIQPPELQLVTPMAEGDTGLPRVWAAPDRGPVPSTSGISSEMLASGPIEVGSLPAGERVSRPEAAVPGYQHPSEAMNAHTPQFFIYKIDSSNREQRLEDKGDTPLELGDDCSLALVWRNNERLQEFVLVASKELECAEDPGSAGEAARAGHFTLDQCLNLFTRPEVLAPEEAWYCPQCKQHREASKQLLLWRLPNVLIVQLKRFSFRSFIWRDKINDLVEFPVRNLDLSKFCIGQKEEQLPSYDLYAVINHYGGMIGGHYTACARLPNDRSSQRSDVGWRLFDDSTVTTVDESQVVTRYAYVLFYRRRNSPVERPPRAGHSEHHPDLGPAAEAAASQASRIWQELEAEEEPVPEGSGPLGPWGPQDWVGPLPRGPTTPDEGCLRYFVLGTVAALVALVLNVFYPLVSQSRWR
How it was run: (§1)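 Average log2 ratios of fragment over vehicle were obtained by unpaired t-test from global-median-normalised Spectronaut label-free quantities. Proteins with ≥2 unique peptides were included. HEK293T lysate (495 µg per sample) was treated in triplicate with fragment at 200 µM or vehicle for 3 h, then with Biotin-Ahx-Ub-VS at 0.5 µM final for 1 h, and labelled DUBs were NeutrAvidin-enriched and run by diaPASEF LC-MS/MS.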

USP22 = biological target: T2, USP22 (UniProt Q9UPT9)
T2 sequence (whole entry): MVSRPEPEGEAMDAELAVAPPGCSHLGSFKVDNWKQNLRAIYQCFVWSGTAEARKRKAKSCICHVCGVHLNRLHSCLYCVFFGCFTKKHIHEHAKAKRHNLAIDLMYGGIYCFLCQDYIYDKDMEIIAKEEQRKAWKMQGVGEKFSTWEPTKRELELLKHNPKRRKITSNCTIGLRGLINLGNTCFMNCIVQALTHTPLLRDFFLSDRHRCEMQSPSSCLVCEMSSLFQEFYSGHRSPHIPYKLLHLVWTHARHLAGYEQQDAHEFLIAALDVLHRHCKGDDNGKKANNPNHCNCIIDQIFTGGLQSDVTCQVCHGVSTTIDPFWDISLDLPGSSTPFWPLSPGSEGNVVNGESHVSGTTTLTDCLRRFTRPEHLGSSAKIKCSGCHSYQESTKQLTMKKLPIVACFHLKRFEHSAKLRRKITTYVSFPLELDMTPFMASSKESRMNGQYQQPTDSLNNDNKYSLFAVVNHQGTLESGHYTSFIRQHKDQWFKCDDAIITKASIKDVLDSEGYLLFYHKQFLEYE
How it was run: as §1

USP24 = USP24 (UniProt Q9UPU5)
How it was run: as §1

USP25 = biological target: T3, USP25 (UniProt Q9UHP3)
T3 sequence (whole entry): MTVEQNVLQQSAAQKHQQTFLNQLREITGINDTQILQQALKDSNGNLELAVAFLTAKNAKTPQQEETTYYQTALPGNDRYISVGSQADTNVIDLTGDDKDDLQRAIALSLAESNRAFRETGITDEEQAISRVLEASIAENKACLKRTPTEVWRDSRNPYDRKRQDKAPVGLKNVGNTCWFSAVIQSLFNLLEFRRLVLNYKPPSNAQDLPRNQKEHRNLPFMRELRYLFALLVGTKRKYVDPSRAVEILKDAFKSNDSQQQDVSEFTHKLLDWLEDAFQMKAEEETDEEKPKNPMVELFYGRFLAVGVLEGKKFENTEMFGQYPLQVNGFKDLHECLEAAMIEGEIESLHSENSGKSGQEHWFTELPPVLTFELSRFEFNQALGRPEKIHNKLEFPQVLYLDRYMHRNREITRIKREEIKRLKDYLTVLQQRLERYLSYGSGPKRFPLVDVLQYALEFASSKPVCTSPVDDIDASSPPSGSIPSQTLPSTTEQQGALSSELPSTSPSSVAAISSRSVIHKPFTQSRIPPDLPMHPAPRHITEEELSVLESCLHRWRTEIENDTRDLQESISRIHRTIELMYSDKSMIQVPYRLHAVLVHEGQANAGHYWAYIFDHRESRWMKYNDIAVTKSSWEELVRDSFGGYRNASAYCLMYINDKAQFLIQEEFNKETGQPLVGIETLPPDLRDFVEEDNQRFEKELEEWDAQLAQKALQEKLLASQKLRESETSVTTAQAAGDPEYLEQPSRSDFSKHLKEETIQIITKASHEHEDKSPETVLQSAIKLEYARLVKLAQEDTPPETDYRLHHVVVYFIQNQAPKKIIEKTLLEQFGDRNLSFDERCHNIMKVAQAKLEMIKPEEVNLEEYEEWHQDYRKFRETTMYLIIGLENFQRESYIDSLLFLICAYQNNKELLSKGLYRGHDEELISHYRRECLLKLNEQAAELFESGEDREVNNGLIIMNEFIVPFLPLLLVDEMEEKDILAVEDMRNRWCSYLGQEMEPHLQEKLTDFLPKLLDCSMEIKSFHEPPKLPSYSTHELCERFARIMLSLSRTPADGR
How it was run: as §1

USP28 = biological target: T4, USP28 (UniProt Q96RU2)
T4 sequence (whole entry): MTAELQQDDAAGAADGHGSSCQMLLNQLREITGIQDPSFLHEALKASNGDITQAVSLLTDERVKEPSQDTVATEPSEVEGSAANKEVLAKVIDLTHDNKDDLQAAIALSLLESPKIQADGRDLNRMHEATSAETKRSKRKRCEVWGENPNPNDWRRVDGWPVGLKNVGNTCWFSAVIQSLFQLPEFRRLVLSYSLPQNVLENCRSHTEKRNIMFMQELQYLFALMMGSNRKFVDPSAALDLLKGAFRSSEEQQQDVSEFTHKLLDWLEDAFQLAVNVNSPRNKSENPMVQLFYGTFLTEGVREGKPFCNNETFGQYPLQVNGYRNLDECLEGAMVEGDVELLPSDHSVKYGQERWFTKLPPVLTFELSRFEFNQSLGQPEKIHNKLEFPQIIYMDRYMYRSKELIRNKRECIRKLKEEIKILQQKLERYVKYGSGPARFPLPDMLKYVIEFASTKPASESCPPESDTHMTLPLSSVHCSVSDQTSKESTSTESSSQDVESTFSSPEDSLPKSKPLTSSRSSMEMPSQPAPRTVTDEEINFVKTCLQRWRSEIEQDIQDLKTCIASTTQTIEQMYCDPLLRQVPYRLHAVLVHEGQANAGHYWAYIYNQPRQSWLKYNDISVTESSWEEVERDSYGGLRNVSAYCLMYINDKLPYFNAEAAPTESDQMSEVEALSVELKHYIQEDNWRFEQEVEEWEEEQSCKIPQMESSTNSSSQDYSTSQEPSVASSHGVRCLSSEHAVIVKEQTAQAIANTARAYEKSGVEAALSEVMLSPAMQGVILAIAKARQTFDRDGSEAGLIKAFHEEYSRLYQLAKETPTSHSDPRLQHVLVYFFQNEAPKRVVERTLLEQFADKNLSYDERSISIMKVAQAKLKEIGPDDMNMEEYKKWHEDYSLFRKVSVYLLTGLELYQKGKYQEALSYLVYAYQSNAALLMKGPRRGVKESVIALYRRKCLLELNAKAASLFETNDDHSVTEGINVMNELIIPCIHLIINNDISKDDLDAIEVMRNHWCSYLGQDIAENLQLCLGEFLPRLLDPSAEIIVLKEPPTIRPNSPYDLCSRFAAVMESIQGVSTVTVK
How it was run: as §1

Measured: log2 ratio of Biotin-Ahx-Ub-VS probe labelling

Sequence of USP24 (Q9UPU5 whole entry): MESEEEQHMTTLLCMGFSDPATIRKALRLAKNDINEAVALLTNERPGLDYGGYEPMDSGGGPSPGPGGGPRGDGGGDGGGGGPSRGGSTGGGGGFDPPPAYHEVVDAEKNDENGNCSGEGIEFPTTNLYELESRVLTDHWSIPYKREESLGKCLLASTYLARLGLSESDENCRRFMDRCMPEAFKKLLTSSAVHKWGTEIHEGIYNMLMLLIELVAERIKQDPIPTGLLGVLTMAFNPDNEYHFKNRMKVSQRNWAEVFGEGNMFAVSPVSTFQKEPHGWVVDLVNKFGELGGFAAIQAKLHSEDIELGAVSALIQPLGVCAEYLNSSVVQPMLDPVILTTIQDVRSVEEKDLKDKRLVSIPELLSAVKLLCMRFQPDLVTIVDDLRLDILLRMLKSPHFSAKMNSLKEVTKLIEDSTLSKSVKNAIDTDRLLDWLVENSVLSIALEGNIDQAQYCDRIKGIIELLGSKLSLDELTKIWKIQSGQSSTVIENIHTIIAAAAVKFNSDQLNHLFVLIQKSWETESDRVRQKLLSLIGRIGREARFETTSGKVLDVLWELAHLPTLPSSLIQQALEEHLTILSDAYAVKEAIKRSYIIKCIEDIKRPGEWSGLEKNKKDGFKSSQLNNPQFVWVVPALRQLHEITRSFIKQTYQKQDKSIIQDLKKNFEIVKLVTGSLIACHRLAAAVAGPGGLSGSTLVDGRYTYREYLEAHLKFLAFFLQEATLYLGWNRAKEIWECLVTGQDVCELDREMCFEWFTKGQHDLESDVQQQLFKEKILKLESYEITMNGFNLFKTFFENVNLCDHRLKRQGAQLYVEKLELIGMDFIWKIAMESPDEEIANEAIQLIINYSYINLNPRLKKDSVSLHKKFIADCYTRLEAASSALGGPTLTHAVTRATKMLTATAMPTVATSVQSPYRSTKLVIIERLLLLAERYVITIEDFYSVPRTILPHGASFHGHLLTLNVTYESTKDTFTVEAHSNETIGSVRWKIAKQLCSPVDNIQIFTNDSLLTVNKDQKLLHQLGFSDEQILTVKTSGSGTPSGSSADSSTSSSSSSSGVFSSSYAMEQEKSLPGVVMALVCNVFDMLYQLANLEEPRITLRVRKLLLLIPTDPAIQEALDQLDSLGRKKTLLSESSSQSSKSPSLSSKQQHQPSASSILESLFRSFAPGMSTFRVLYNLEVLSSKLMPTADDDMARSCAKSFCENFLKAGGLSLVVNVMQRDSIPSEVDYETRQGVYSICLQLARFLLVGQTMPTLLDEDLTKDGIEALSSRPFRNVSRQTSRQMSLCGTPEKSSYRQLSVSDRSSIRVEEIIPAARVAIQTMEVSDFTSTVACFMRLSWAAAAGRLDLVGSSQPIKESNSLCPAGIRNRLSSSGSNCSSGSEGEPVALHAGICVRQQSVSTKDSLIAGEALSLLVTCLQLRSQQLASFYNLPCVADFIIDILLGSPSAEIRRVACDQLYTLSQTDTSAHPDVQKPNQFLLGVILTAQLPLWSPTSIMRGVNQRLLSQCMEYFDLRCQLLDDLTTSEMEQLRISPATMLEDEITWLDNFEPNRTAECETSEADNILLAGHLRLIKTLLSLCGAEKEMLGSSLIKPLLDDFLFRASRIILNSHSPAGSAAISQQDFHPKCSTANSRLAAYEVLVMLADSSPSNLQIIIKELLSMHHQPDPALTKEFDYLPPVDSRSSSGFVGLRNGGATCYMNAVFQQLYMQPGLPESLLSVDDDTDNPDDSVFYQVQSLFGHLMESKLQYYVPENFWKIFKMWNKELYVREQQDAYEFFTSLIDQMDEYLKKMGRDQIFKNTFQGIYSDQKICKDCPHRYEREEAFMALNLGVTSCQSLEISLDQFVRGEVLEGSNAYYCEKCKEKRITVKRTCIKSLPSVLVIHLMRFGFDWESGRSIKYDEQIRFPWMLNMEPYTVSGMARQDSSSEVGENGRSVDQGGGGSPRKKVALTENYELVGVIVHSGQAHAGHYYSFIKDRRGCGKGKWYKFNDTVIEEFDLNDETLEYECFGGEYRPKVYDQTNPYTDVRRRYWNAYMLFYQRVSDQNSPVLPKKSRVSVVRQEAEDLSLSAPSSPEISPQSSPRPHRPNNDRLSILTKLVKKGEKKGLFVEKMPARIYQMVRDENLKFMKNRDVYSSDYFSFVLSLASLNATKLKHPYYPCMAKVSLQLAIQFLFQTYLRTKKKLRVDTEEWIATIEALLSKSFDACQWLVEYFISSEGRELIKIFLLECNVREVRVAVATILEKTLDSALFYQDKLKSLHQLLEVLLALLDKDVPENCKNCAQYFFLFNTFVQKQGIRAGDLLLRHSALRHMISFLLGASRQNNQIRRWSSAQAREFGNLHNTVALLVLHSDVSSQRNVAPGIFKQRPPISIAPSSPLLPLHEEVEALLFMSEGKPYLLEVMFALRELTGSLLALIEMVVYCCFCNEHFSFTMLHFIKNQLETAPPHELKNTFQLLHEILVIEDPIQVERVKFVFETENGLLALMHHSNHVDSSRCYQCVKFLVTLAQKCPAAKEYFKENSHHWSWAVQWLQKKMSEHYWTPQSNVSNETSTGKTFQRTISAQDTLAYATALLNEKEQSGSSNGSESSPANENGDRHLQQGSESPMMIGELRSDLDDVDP

O=C(CCl)Nc1cc(Cl)ccc1C(=O)O
inactive: USP19 -0.0222 | USP22 0.0608 | USP24 -0.0569 | USP25 0.269 | USP28 -0.0169
